Unmarked numbers belong to inactive results. How the calls were made is not given here.

The target of the test is Pantothenate synthetase (Mycobacterium tuberculosis (strain ATCC 25618 / H37Rv)) (UniProt P9WIL5). The experiment in a line: Recombinant Mtb pantothenate synthetase (PanC) inhibitors, coupled enzyme, confirmatory (AID 375).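 Further: 0% = full reaction with vehicle and 100% = no enzyme background.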 Particulars: coupled enzyme assay; at 10 µM, hits give high values.
Chain of Pantothenate synthetase (Mycobacterium tuberculosis (strain ATCC 25618 / H37Rv)) (P9WIL5 whole entry, looked up): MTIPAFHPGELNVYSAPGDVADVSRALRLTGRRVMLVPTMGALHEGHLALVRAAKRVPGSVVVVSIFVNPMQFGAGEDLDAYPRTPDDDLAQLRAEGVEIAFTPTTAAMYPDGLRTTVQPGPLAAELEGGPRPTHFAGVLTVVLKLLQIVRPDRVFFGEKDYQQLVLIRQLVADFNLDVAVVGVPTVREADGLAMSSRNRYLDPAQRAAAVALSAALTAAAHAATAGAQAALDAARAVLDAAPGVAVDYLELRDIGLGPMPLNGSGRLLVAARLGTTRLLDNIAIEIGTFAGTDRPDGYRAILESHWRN
Consider `CCOC(=O)c1oc2cccc(OC(C)=O)c2c1C`, for which the inhibition (as a rule, the percentage by which the read-out fell short of the control) was 4%. On to `OCCN(CCO)c1nc(N2CCCCC2)c2nc(N(CCO)CCO)nc(N3CCCCC3)c2n1`, for which the inhibition was 0%.

For `CCn1c(SCC(=O)Nc2cc(C)ccc2C)nc2c(c1=O)SC(C)C2` (centres undefined), the inhibition was 0%. The value for `CCOc1cc(C2NC(=O)N(C)C(C)=C2C(=O)OC)cc(Br)c1O` (centres undefined) was 0%; that for `COc1cccc(-c2nnc(SCC(N)=O)n2-c2ccc(Cl)cc2)c1` was 0%. For the compound `CCOc1ccccc1NC(=O)CSc1nnc(Cc2cccn2C)n1-c1ccc(F)cc1`, the inhibition was 5%. For `O=C(COC(=O)c1ccc(NS(=O)(=O)c2ccc3c(c2)OCCO3)cc1)NCC1CCCO1` (centres undefined), the inhibition is 2%. Take `Nc1c(N2CCCCC2)c(=O)[nH]c(=O)n1-c1ccccc1`: the inhibition is 0%.

`CC(C)CNS(=O)(=O)c1ccc(OCC(=O)Nc2ccc3c(c2)OCO3)c(Cl)c1`: the inhibition was 6%. The value for `Cc1cc(NC(=O)CSc2nc(C3CC3)nc3sc4c(c23)CCC(C)C4)no1` (centres undefined) was 6%; that for `CC(=O)Nc1ccc(S(=O)(=O)N(CC(=O)O)Cc2ccccc2)cc1` was 7%; that for `O=C(CN(C(=O)CCNC(=O)c1ccco1)c1ccccc1)NC1CCCC1` was 2%. The value for `COc1ccc(S(=O)(=O)N2CCN(S(=O)(=O)c3ccc4c(c3)OCCO4)CC2)cc1C` was 0%; that for `COc1ccccc1-n1c(C)nnc1SCC(=O)Nc1cccc(C(C)=O)c1` was 0%. The value for `COc1ccccc1-n1cnc2cc(NS(=O)(=O)c3ccccc3)ccc21` was 0%. Take `O=C1[C@@H]2C(c3ccccc3Cl)=NO[C@@H]2C(=O)N1Cc1ccccc1`: the inhibition was 0%. `CC1CCCN(c2ccc(C(=O)NCc3cccs3)cn2)C1` (centres undefined): the inhibition was 1%. The value for `CCOc1cc(C(=O)N2CCN=C2SC)cc(OCC)c1OCC` was 7%; that for `Cc1ccc(-c2nnn(CC(=O)N(CC(=O)NC3CCCCC3)c3cnc4ccccc4c3)n2)o1` was 8%; that for `COc1ccc(C(=O)N2CCOCC2)cc1Br` was 6%.

Consider `Cn1c(=O)[nH]c(=O)c2c1ncn2CCN1CCOCC1`, for which the inhibition was 0%. `COC(=O)c1sc(N)c(C(=O)OC)c1CSc1nc2sc3c(c2c(=O)n1C)CCC3`: the inhibition was 0%. The value for `CN(CC(=O)Nc1nccs1)S(=O)(=O)c1ccc(F)cc1` was 0%. On to `COc1cccc(-n2c(C)nc3c(cnn3-c3ccc(Cl)cc3)c2=O)c1`, for which the inhibition is 4%. The value for `COc1ccc(Cl)cc1Nc1nc(NCCO)nc(N2CCCC2)n1` was 9%; that for `COc1ccc2[nH]c(=O)c(CN(C(=O)c3ccncc3)C(C)C)cc2c1` was 0%. As for `CCOC(=O)C1CCCN(CCCc2ccccc2)C1` (centres undefined), the inhibition was 0%.

For `O=C(CCCCC(=O)NCc1cccs1)NCc1cccs1`, the inhibition was 8%. Turning to `O=C(CSc1ncnc2ccccc12)N1CCN(c2ccccc2)CC1`, the inhibition was 0%.

For `CN1CCC(NC(=O)c2cccs2)CC1`, the inhibition was 2%. Consider `Cc1cc(C)c(NC(=O)C2CSCCS2)c(C)c1` (centres undefined), for which the inhibition is 0%.

On to `O=C(O)Cn1cc2c(n1)CCCC2`, for which the inhibition is 0%. The value for `Oc1c(I)cc(Cl)c2cccnc12` was 4%. The value for `Cc1ccc(NC(=O)c2cc(S(=O)(=O)N3CCC4(CC3)OCCO4)ccc2F)cc1` was 0%. The value for `Cn1cccc1Cc1nnc(SCC(=O)NCc2ccc(F)cc2)n1-c1ccc(F)cc1` was 2%; that for `CCOC(=O)C1CCN(Cc2ccc(C(=O)OC)cc2)CC1` was 1%; that for `O=P1(O)C=C(c2ccccc2)NC(c2ccccc2)=C1` was 0%. In the case of `c1ccc(-c2nnc(OCCN3CCOCC3)c3ccccc23)cc1`, the inhibition is 0%.

`Cc1nnc2n(-c3ccc(Cl)cc3)c(=O)c3c4c(sc3n12)CN(C)CC4`: the inhibition is 3%.

The values above are taken from PubChem BioAssay.
